Test results reported in PubChem BioAssay (NCI).
About 83,000 compounds went through this panel and 20% of them were active in at least one assay; those are over-represented in the sample as a whole.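 Compound tested at a single concentration for 48 hours in 96-well plates; a percent growth value below 10 was scored as active.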 Unmarked numbers belong to inactive results. Activity calls are given as the source filed them.

The molecules below were run on SF-295 CNS (assay: NCI-60 one-dose screen, 48 h (100 = growth as untreated, 0 = no growth, -100 = all killed)). Settings: 10 µM unless noted.

Structure (SMILES) | growth
O=C1CC(c2ccc(O)c(O)c2)Oc2cc(O)c([C@@H]3O[C@H](CO)[C@@H](O)[C@H](O)[C@H]3O)c(O)c21 (some centres undefined) | 103%
O=C(NCc1ccccc1)c1ccc2c(c1)NC(=O)[C@@H]1CCCN21 | 98.7%
CCc1ccc(OCc2ccccc2C(=O)Nc2ccc3nc(C)cc(N)c3c2)cc1 | -92% (active)
CSc1cccc(NC(=O)Nc2nc3c(C)cccc3s2)c1 | 97.3%
COC(=O)[C@]1(C)CCC[C@]2(C)[C@H]3C[C@H]4C(C(C)C)=C[C@]3(CC[C@H]21)[C@@H]1C(=O)N(CCC#N)C(=O)[C@@H]14 | 99.5%
CC1=C(CCCOC(=O)NCCCl)C2=C(C)C3(CC3)[C@@](C)(O)C(=O)C2=C1 | 1.44% (active)
COc1ccc2[nH]c(-c3ccccc3)c(C=C(C#N)C#N)c2c1 | -35.2% (active)
Cc1nn(-c2ccc(-c3ccc(OC(F)(F)F)cc3)cc2)c2nc(-c3ccccc3)nc(N)c12 | 110%
O=S(=O)(O)c1ccc(N=NSc2ccc3ccccc3c2)cc1 | 97.4%
O=c1c2ccccc2n(CC(O)CN2CCCC2)c2c(Br)cccc12 (centres undefined) | 106%
CS(=O)(=O)O[C@@H]1C(=O)N(c2cc3c4ccccc4ccc3c3ccccc23)[C@H]1c1ccc(F)cn1 | 9.48% (active)
CC(C)(C)c1nn(-c2ccccc2)c2c1COCN2Cc1ccc(Cl)cc1 | 95.9%
Cc1cc(NC(=O)CNc2nc(Oc3ccc(F)cc3)nc(-c3ccc(F)cc3)n2)ccc1Cl | 96.9%
CC(=O)c1cc2c(N)c(C(=O)Nc3ccccn3)sc2nc1C | 71.6%
CCOC(=O)c1sc(/N=C2\NC(=O)/C(=C/c3ccc(N4CCN(C)CC4)cc3)S2)nc1C | 102%
O=C(/C(=C/c1ccc([N+](=O)[O-])cc1)SCc1ccc(F)cc1)c1ccc(Cl)cc1 | 81.6%
Cc1cnc(-c2ccc(-c3ccc(NC(=O)Nc4c(F)cc(F)cc4F)cc3F)c3c2C(=O)NC3)[nH]1 | 58.8%

Structure (SMILES) | growth
COc1ccc(Nc2cc(NC(=O)CNc3cc(OC)c(Cl)c(OC)c3Cl)ncn2)cc1 | 76.4%
Nc1n[nH]c2cccc(C#Cc3cccc(NC(=O)c4cc(N5CCOCC5)cc(C(F)(F)F)c4)c3)c12 | 69.1%
CC(C)(C)CC(C)(C)Cc1ccc(OCCOCC[N+](C)(C)Cc2ccccc2)cc1 | 73.5%
CCOCc1cc(C(C)(C)C)ccc1O | 105%
C=C1C(=O)O[C@H]2[C@H]1CC/C(COC(=O)Nc1nc3ccccc3[nH]1)=C\CC[C@@]1(C)O[C@@H]21 | 107%
C=C(C)[C@@H]1CC[C@]2(C(=O)n3ccnc3)CC[C@]3(C)[C@H](CC[C@@H]4[C@@]5(C)CCCNC(C)(C)[C@@H]5CC[C@]43C)[C@@H]12 | -54.7% (active)
C=C(C)[C@@H]1CC[C@]2(C(=O)O)CC[C@]3(C)[C@H](CC[C@@H]4[C@@]5(C)C[C@@H](CC#Cc6ccccc6C)C(=O)C(C)(C)[C@@H]5CC[C@]43C)[C@@H]12 | 33.1%
Clc1ccc2c(NCCCNC3CCCCC3)ccnc2c1 | 55.1%
CN(C)C(CNc1oc(-c2cccc3ccccc23)nc1C#N)c1ccco1 (centres undefined) | 90.1%
c1cc(CNC23CC4CC(CC(C4)C2)C3)cc(C[N+](Cc2cccc(CNC34CC5CC(CC(C5)C3)C4)c2)(Cc2cccc(CNC34CC5CC(CC(C5)C3)C4)c2)Cc2cccc(CNC34CC5CC(CC(C5)C3)C4)c2)c1 (centres undefined) | 54.4% [42 µM]
O=C1CCc2ccccc2N1 | 107%
Cc1cnc(SCc2ccc(Cl)cc2Cl)nc1Nc1ccc(Cl)c(Cl)c1 | 92.8%
COc1cc(C2=NN(C(C)=O)C(c3cccc(Nc4ccnc5cc(C(F)(F)F)ccc45)c3)C2)cc(OC)c1OC (centres undefined) | 53.8%
CCOC(=O)c1c(-c2ccc(O)cc2)c(C#N)c2c(C#N)c(N)nn2c1N | 79.9%
CN(C)CCCn1c2c(c3cc(-c4ccco4)ccc3c1=O)C(=O)c1ccccc1-2 | 82.6%
Nc1cc(N)c(S(=O)(=O)O)cc1N=Nc1cc([N+](=O)[O-])ccc1O | 107%
COc1cc(/C=N/Nc2nc(-c3ccc(F)cc3)c(C#N)c(N3CCOCC3)n2)ccc1O | 106%
